# High-throughput results as filed in PubChem BioAssay.
# Compounds with a hit are over-represented: about 19% of the library has one in this group of screens.
# HT1080 IDH1KD tx – qHTS for induction of synthetic lethality in tumor cells producing 2HG: qHTS for the HT-1080-IDH1KD cell line. AID 686971, 2013. 360,000 tested, 2% active. HT-1080 IDH1 knockdown viability, ATP luminescence, 48 h. Potency, µM (highest dose often 46.1 µM), most hits filed as cytotoxic
#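 Using the IDH1-knockdown HT-1080 line run in the same batch and compound series as the NT line, viability after 48 h at 37 °C was determined by CellTiter-Glo luminescence and expressed as % activity.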
# TDP1 cell CPT – qHTS for Inhibitors of human tyrosyl-DNA phosphodiesterase 1 (TDP1): qHTS in cells in presence of CPT. chicken DT40 Tdp1-/-;hTDP1 cells + 20 nM CPT, ATP luminescence, 48 h. Potency, µM (series often up to 46.2 µM), hits mostly inhibitors. 420,000 tested, 12% active. AID 686979, 2013; also: nearly all actives have a fitted effect of over 55% in size
#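 Cell growth measured by CellTiter-Glo luminescence after a minimum 48 h, 37 C compound exposure with 20 nM CPT in Tdp1-knockout DT40 cells stably expressing hTDP1, seeded 400/well; qHTS titration format.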
# IL-1B inflam inh – qHTS for Inhibitors of Inflammasome Signaling: IL-1-beta AlphaLISA Primary Screen. THP-1 LPS/ATP IL-1B secretion, AlphaLISA, 16 h; stronger effect = lower value. activity change, % at 57.5 µM. 360,000 tested, 4.7% active. AID 743279, 2014; in the data active = activity change below about -50%; inconclusive = mostly about -30% to -49%
#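 THP-1 cells pretreated 1 hr with compounds (up to 57.5 uM final), then stimulated with LPS (250 ng/mL final) plus ATP (1.25 mM final); secreted IL-1B measured by AlphaLISA after 16 hr, decreased signal indicating inhibition.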
# HT1080-NT tox – qHTS for induction of synthetic lethality in tumor cells producing 2HG: qHTS for the HT-1080-NT fibrosarcoma cell line | AID 686970, 2013 | Potency, µM (highest dose often 46.1 µM), actives largely listed as cytotoxic | HT-1080-NT fibrosarcoma viability, CellTiter-Glo ATP luminescence, 48 h | 360,000 tested, 1.6% active;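 also: NT is the 2HG producing partner of a matched IDH1 knockdown line; nearly all actives have a fitted effect of over 55% in size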
#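 Viability by CellTiter-Glo luminescence after 48 h compound exposure at 37C of HT-1080-NT cells (750/well, RPMI, 5% FBS). % activity scaled between DMSO wells and medium-only wells, then curve-fitted and categorized by curve class.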
# TDP1 cell noCPT – qHTS for Inhibitors of human tyrosyl-DNA phosphodiesterase 1 (TDP1): qHTS in cells in absence of CPT. DT40 Tdp1-/- hTDP1 cells, no CPT, ATP luminescence, 48 h. Potency, µM (series often up to 46.2 µM), actives largely listed as inhibitors. 420,000 tested, 15% active. AID 686978, 2013; also: nearly all actives have a fitted effect of over 55% in size
#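 Growth kinetics read by CellTiter-Glo luminescence after ≥48 hr at 37 °C. Cells: DT40 Tdp1-/- stably carrying human TDP1, 400 per well, compound exposure in the absence of CPT (DMSO vehicle).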
# Hits are given with their value; . = inactive; ? = inconclusive; / = no result given; [ ] = another dose, or the depositor's remark. Unless noted, calls follow the shape of the dose curve; as a rule, active = well fitted curve in the direction sought with a large enough effect; inconclusive = small, poorly fitted or top-dose-only effect, or another doubt; inactive = no such curve, though single readings can be large; an effect the other way counts as inactive or inconclusive.
SMILES,HT1080 IDH1KD tx,TDP1 cell CPT,IL-1B inflam inh,HT1080-NT tox,TDP1 cell noCPT
COc1ccc(NC(=O)c2ccc3oc(=O)c(S(=O)(=O)c4ccc(C)cc4)cc3c2)cc1OC,/,.,/,/,.
CC(=O)N1CCN(c2ccc(NC(=O)c3ccc([N+](=O)[O-])cc3Cl)cc2)CC1,.,.,.,.,?
COc1ccccc1CCNC(=O)C(=O)NCC1OCCN1S(=O)(=O)c1cc(F)ccc1F (configuration not stated),.,.,.,.,.
CCc1ccc(OCC(=O)OCC(=O)NCCNC(=O)COC(=O)COc2ccc(CC)cc2)cc1,.,.,.,.,.
CS(=O)(=O)N(CCc1ccccc1)CC(=O)N1CCN(c2ccc(F)cc2)CC1,.,?,.,.,23µM
CCc1n[nH]c(=S)n1N=C1CCC(C)CC1 (configuration not stated),.,.,.,.,.
C=CCN1C(c2ccc(OCC)cc2)=CS/C1=C(\C#N)c1nnc2n1CCCCC2,?,?,.,?,29.1µM
COc1ccc(-n2c(O)c(C=Nc3ccccc3)c3ccccc3c2=O)cc1OC,.,?,.,.,?
COc1cccc(-c2cc3nc(NCc4ccccc4F)n(C)c(=O)c3s2)c1,.,23.1µM,.,.,16.4µM
O=c1cc(CCl)[nH]c2nc3ccccc3n12,?,.,-56,18µM,.
CCn1cc(C(=O)NCCc2ccccc2)c(=O)c2cc(S(=O)(=O)N3CCOCC3)ccc21,/,.,/,/,.
CN(c1ccc(OCC(=O)Nc2nc(-c3ccccc3)cs2)cc1)S(=O)(=O)c1ccc(F)cc1,.,18µM,.,.,21µM
Cc1ccc(-n2cc(C(=O)c3cc(Cl)ccc3O)cc(C#N)c2=O)cc1,.,20.6µM,.,.,23.1µM
O=[N+]([O-])c1ccc(OCCn2cnc3ccccc32)cc1,.,.,.,.,?
Cc1nn(C)cc1CNC(=O)c1cc2n(n1)C(C(F)(F)F)CC(c1cccs1)N2 (configuration not stated),.,?,.,.,?
O=C(CCS(=O)(=O)c1ccc(Br)cc1)Nc1ccc(Cl)c(C(F)(F)F)c1,/,?,/,/,21µM
Cc1nnc(SCC(=O)N2CCN(Cc3ccccc3)CC2)s1,.,.,.,.[9.24 µM],?
COc1ccc(CNC(=O)Nc2nc(C(N)Cc3ccc(F)cc3)cs2)cc1 (configuration not stated),13µM,?,?,?,16.4µM
CC(C)(C)C(=O)/C(=C/c1ccc(Cl)cc1)n1cncn1,.,5.8µM,-97,16µM,5.2µM
Cc1ccc(-c2nc3ccc(Cl)cn3c2Nc2ccc3c(c2)OCCO3)o1,/,21µM,/,/,16µM
COCCCN1C(=O)c2ccc(C(=O)OCC(=O)NCc3cccc(OC)c3)cc2C1=O,.,.,.,.,.
Cc1ccc(Cl)cc1N1CCN(C(=O)C(C)n2ncn3cccc3c2=O)CC1 (configuration not stated),.,18µM,.,.,23µM
Cc1ccc2c(c1)CCCN2C(=O)c1ccco1,.,.,.,.,.
O=C(CN1C(=O)NC(Cc2ccccc2)C1=O)Nc1ccccc1OC(F)F (configuration not stated),.,.,.,.,.
Cc1ccc(OC(C)C(=O)N=Nc2c(O)[nH]c3ccc([N+](=O)[O-])cc23)cc1 (configuration not stated),.,?,.,.,?
COc1ccc(N2CCN(S(=O)(=O)CCNC(=O)c3c(F)cccc3Cl)CC2)cc1,/,.,/,/,.
COc1ccc(-n2nnnc2SCC(=O)Nc2ccc3c(c2)OCCO3)c(OC)c1,.,13µM,.,.,23µM
O=C(c1ccco1)N(Cc1cccnc1)c1nc2ccc(F)cc2s1,/,.,/,/,.
CC(=O)CC[N+](C)(C)C,?,13µM,-96.3,.,14.6µM
CCOC(=O)c1sc(NS(=O)(=O)c2ccc(NC(C)=O)cc2)nc1C,.,.,.,.,.
